The source of these data is PubChem BioAssay (Tox21).

Unmarked numbers belong to inactive results. Inconclusive results are not listed. Calls of active or inactive are those of the source. Unless noted, the call rests on the fitted dose curve.

Test [1] can be described thus: Nuclear factor erythroid 2-related factor 2/antioxidant responsive element (Nrf2/ARE) small molecule agonists: qHTS cell viability counter screen in human keratinocytes (AID 1919968; active means well fitted curve in the direction sought with a large enough effect in the repeat runs; an effect the other way counts as inactive or inconclusive; further: nearly all actives have a fitted effect of over 55% in size). The essentials:
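Seed 1,500 KeratinoSens cells per well, then incubate 5 h at 37 C/5% CO2. Add compounds in DMSO and incubate 23 h. Add CellTiter-Fluor, wait 1 h and read fluorescence.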

A short description of test [2]: Nuclear factor erythroid 2-related factor 2/antioxidant responsive element (Nrf2/ARE) small molecule agonists: luciferase reporter gene qHTS assay in human keratinocytes (AID 1919969). Further: nearly all actives have a fitted effect of over 35% in size.
Test [3] deals with Gonadotropin-releasing hormone receptor (Homo sapiens) (UniProt P30968). In words: Human gonadotropin-releasing hormone receptor (GnRHR) small molecule agonists, calcium flux assay in GnRHR-HEK293 cells (AID 1920063). Further: nearly all actives have a fitted effect of over 35% in size. An outline of the steps:
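Cells: HEK293 stably expressing human GnRHR. Steps: overnight (18 h) culture, 1 h calcium dye loading at 37 C, compound addition, kinetic fluorescence read at 480/540 nm. Each compound tested at 15 concentrations in triplicate.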

For test [4], the target named is KiSS-1 receptor (Homo sapiens) (UniProt Q969F8). Put plainly: Human kisspeptin (KISS1R) small molecule agonists, calcium flux assay in KISS1R-HEK293 cells (AID 1920064; active means well fitted curve in the direction sought with a large enough effect in the repeat runs; an effect the other way counts as inactive or inconclusive). An outline of the steps: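 Cells plated and incubated 18 h; dye added, 1 h at 37 C; compounds in DMSO pinned in; signal read at 480/540 nm every second for 3 min. Each compound tested at 15 concentrations in triplicate.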
Sequence of KiSS-1 receptor (Homo sapiens) (Q969F8 whole entry, looked up): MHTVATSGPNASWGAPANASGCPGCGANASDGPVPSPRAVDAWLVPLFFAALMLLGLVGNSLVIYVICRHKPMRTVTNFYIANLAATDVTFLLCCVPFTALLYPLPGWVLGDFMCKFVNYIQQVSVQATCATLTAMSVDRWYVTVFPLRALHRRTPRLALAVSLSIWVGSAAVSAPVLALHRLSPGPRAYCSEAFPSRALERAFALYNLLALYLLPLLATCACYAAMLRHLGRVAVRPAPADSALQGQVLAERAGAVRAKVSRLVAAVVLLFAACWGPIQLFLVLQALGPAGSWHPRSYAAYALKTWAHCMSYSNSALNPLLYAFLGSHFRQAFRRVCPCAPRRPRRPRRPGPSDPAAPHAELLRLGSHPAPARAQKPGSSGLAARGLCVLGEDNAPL

Test [5] can be described thus: G protein-coupled receptor (GPCR) small molecule agonists, calcium flux assay: HEK293 wild type cell line counter screen (AID 1920065). An outline of the steps: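 Counter-screen of the Tox21 10K library for non-specific calcium release: dye-loaded cells received compounds in DMSO and were monitored by kinetic fluorescence (480/540 nm, 3 min). Fifteen concentrations, run in triplicate.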

Test [6] in a line: p53 small molecule agonists, cell-based qHTS assay with human liver microsomes (AID 1963577). The essentials:
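p53RE-bla reporter cells were pre-incubated 5 h at 37 C, then treated with compounds plus human liver microsomes (0.5 mg/mL final) and NADPH (0.5 mg/mL final) for 16 h at 37 C. Beta-lactamase activity was read by LiveBLAzer fluorescence after 2 h at room temperature.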

A short description of test [7]: p53 small molecule agonists, cell-based qHTS assay with rat liver microsomes (AID 1963578). The essentials:
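p53RE-bla cells were exposed to compounds together with rat liver microsomes (0.5 mg/mL final) and NADPH (0.5 mg/mL final) for 16 h at 37 C, then read by LiveBLAzer beta-lactamase fluorescence after 2 h at room temperature.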

Test [8] in a line: p53 small molecule agonists, cell-based qHTS assay with human liver microsomes: qHTS cell viability counter screen (AID 1963579). Further: nearly all actives have a fitted effect of over 45% in size. An outline of the steps:
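p53RE-bla cells (4,000/well) were pre-incubated 5 h at 37 C, then given compounds in DMSO plus human liver microsomes (0.5 mg/mL final) and NADPH (0.5 mg/mL final) for 16 h at 37 C. Viability was read by CellTiter-Glo luminescence.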

Test [9] is described as follows: p53 small molecule agonists, cell-based qHTS assay with rat liver microsomes: qHTS cell viability counter screen (AID 1963580). Further: nearly all actives have a fitted effect of over 45% in size. The essentials:
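HCT-116 p53RE-bla, 4,000 cells/well, 5 h pre-incubation; cpd + rat liver microsomes 0.5 mg/mL + NADPH 0.5 mg/mL (final); 16 h, 37 C; CellTiter-Glo, 30 min RT; luminescence.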

Test [10] in a line: p53 small molecule agonists, cell-based qHTS assay: qHTS cell viability counter screen (AID 1963581). Further: nearly all actives have a fitted effect of over 45% in size. An outline of the steps: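 Cells: HCT-116 with p53 response element-driven beta-lactamase. Treatment: 16 h, 37 C, compounds in DMSO. Read: CellTiter-Glo luminescence after 30 min RT.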
Test [11] in a line: p53 small molecule agonists, cell-based qHTS assay (AID 1963582; active means well fitted activation curve with a large enough effect in the signal ratio in the repeat runs, not every such curve was filed as active; the % refers to the signal ratio). An outline of the steps: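 Quantitative HTS in p53RE-bla cells: after a 5 h settling period, compounds delivered in DMSO were left on cells for 16 h at 37 C, and reporter induction was measured as fluorescence following 2 h substrate loading.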
For test [12], the target named is 5-hydroxytryptamine receptor 2A (Homo sapiens) (UniProt P28223). Put plainly: 5-hydroxytryptamine receptor 2A (HTR2A) small molecule antagonists, cell-based qHTS assay (AID 1963586). Further: nearly all actives have a fitted effect of over 45% in size. The essentials: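 Antagonist-mode intracellular calcium assay: DOI (4 nM) added after 5 min compound pre-incubation at room temperature to dye-loaded HTR2A-CHO cells. Fluorescence followed for 3 min, sampled every second.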
Sequence of 5-hydroxytryptamine receptor 2A (Homo sapiens) (P28223 whole entry, looked up): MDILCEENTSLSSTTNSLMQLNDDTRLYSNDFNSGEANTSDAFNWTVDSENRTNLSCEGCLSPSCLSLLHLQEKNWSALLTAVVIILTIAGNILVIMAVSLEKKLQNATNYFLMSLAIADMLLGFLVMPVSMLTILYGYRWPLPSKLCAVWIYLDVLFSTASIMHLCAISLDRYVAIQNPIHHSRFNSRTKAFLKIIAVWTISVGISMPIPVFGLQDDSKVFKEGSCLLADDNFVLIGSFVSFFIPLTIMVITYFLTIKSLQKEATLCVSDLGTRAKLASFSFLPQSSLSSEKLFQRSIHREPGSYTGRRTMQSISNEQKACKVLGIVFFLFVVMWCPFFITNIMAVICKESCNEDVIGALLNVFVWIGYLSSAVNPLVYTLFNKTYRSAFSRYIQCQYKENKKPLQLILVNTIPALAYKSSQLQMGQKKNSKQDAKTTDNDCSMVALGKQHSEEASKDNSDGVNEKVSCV

Test [13] has the same target. In words: 5-hydroxytryptamine receptor 2A (HTR2A) small molecule agonists, cell-based qHTS assay (AID 1963587). Further: nearly all actives have a fitted effect of over 30% in size. Further: potency means the concentration at half of the fitted maximal effect. An outline of the steps:
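Kinetic calcium-flux fluorescence (2 min, 1 sec intervals) after compound addition in agonist mode. HTR2A-CHO cells were cultured 18 h, then dye-loaded 1 h at 37 C.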

Test [14] has as its target Muscarinic acetylcholine receptor M1 (Homo sapiens) (UniProt P11229). In words: Cholinergic receptor muscarinic 1 (CHRM1) small molecule antagonists, cell-based qHTS assay (AID 1963588). Further: nearly all actives have a fitted effect of over 40% in size. An outline of the steps:
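CHRM1-CHO calcium-flux assay, antagonist mode. Cells were seeded 18 h, dye-loaded 1 h at 37 C and given compound for 5 min at RT, then acetylcholine was added at 50nM. FDSS fluorescence was read 3 min; 15 concentrations, three runs.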

Test [15] has the same target. In words: Cholinergic receptor muscarinic 1 (CHRM1) small molecule agonists, cell-based qHTS assay (AID 1963589). Further: nearly all actives have a fitted effect of over 35% in size. An outline of the steps: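 Agonist-mode qHTS in CHO cells stably carrying human muscarinic M1. Intracellular calcium is tracked by fluorescence every second after compound transfer; each compound runs at 15 concentrations in three independent runs.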
Test [16] can be described thus: cAMP Responsive Elements (CRE) small molecule agonists, cell-based qHTS assay (AID 1963590). An outline of the steps:
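Agonist mode qHTS in CRE-bla HEK 293T cells: compounds dosed from DMSO for 3 h at 37 C/5% CO2, followed by LiveBLAzer B/G FRET substrate for 2 h at room temperature.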

The nature of test [17]: cAMP Responsive Elements (CRE) small molecule antagonists, cell-based qHTS assay (AID 1963591; active means well fitted inhibition curve with a large enough effect in the signal ratio in the repeat runs, not every such curve was filed as active; the % refers to the signal ratio). An outline of the steps: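 Antagonist mode: test compounds are co-incubated with the adenylyl cyclase activator NKH477 (0.25 uM final) on CRE-bla HEK293T cells for 3 h at 37 °C, followed by LiveBLAzer substrate loading.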
The target of test [18] is Beta-2 adrenergic receptor (Homo sapiens) (UniProt P07550). Put plainly: Adrenergic beta2 receptor (ADRB2) small molecule antagonists, cell-based qHTS assay (AID 1963592). Further: series mostly up to about 92 µM; nearly all actives have a fitted effect of over 50% in size. The essentials:
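Cells (CHO, stable ADRB2 overexpression) incubated 18-20hr at 37C; compounds added from DMSO; agonist mix (1nM isoproterenol, 100uM IBMX, 25uM Ro-20-1724) added; 0.5hr RT; d2-cAMP and anti-cAMP-cryptate added; 1hr RT; 665/615 nm read.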

Test [19] addresses D(2) dopamine receptor (Homo sapiens) (UniProt P14416). In words: Dopamine D2 receptor (DRD2) small molecule agonists, cell-based qHTS assay (AID 1963594). Further: nearly all actives have a fitted effect of over 35% in size. The essentials:
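cAMP accumulation in DRD2-HEK293 cells measured by HTRF after 1 h detection; compounds added 10 min before NKH477 (200nM […]) forskolin-analogue stimulation, 30 min at room temperature, with Ro20-1724 present at 0.1 mM final.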

Test [20] has the same target. Put plainly: Dopamine D2 receptor (DRD2) small molecule antagonists, cell-based qHTS assay (AID 1963595; active means well fitted inhibition curve with a large enough effect in the signal ratio in the repeat runs, with a control signal flat; the % refers to the signal ratio). The essentials:
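DRD2-HEK293; 0.1 mM Ro20-1724; cpd 10 min RT; NKH477 200 nM + quinpirole 12 nM, 30 min RT; HTRF cAMP (cAMP-d2/anti-cAMP cryptate), 665/620 nm ratio after 1 h.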

Sequence of Muscarinic acetylcholine receptor M1 (Homo sapiens) (P11229 whole entry, looked up): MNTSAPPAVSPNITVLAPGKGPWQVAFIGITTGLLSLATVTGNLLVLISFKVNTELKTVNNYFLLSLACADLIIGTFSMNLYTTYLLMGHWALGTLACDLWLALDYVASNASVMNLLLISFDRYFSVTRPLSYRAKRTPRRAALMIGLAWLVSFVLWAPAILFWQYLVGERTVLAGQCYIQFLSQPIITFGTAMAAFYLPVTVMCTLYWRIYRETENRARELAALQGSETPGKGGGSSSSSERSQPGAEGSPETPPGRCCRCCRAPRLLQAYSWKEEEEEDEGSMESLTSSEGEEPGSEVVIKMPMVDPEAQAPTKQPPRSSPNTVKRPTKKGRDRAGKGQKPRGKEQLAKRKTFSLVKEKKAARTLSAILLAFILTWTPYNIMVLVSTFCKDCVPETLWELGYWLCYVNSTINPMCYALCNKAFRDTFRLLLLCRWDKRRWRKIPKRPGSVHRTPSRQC
Sequence of Beta-2 adrenergic receptor (Homo sapiens) (P07550 whole entry, looked up): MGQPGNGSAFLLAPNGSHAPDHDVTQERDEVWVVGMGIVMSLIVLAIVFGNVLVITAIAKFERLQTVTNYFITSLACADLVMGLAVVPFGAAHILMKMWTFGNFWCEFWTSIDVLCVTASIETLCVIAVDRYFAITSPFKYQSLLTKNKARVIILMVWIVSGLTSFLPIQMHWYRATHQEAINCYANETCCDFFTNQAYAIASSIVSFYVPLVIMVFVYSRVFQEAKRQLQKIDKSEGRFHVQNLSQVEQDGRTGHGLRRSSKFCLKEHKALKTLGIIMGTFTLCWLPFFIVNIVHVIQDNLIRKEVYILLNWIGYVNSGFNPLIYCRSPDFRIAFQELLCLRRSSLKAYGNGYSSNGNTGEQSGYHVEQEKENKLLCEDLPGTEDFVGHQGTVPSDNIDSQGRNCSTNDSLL
Sequence of Gonadotropin-releasing hormone receptor (Homo sapiens) (P30968 whole entry, looked up): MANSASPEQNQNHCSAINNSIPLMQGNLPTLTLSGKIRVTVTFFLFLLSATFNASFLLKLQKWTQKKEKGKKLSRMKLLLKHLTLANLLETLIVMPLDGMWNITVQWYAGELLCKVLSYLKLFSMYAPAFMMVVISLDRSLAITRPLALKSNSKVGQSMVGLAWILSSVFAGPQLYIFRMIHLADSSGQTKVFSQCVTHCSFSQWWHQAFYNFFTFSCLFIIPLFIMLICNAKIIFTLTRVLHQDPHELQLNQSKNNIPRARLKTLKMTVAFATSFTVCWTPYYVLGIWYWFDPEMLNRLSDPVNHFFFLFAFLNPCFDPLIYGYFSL
Sequence of D(2) dopamine receptor (Homo sapiens) (P14416 whole entry, looked up): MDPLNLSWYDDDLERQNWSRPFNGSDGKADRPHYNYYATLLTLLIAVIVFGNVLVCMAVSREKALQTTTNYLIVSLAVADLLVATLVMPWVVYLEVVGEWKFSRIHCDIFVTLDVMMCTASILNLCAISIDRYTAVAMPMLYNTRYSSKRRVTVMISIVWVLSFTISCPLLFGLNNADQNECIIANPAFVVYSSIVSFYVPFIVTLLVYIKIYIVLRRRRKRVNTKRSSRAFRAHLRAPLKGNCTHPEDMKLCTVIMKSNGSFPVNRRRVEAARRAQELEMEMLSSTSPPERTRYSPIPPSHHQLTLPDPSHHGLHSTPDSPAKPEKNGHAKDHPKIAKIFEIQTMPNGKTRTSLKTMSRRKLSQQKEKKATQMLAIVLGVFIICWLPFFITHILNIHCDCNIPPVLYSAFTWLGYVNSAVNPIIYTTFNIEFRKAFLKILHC

With `CCCCCCCC[Si](OCC)(OCC)OCC`, the Potency entry in test [1], in test [2], in test [3], in test [6], in [7] and in test [8] was “inactive” throughout. Moreover, the Potency entry in test [9], in test [10], in test [11], in [12], in test [13] and in [14] was “inactive” in each case. For the same molecule, the Potency entry in test [15], in [16], in test [17], in test [18], in [19] and in test [20] was “inactive” each time. Also, the outcome in test [4] and in [5] was inactive.

As for `Cc1cc(S(=O)(=O)O)c(N)cc1Cl`, the Potency entry in [1], in [2], in [3], in test [6], in [7] and in test [8] was “inactive” throughout. For the same molecule, the Potency entry in [9], in test [10], in test [11], in test [12], in test [13] and in [14] was “inactive” throughout. The Potency entry in test [15], in test [16], in [17], in test [18], in test [19] and in test [20] was “inactive” in each case. The result in test [4] and in test [5] was inactive.

Take `OCCC(O)CO` (stereo not given): the Potency result in test [1], in [2], in test [3], in test [6], in [7] and in test [8] was “inactive” throughout. In addition, the Potency result in test [9], in test [10], in test [11], in test [12], in [13] and in [14] was “inactive” in each case. Also, the Potency entry in [15], in test [16], in [17], in [18], in test [19] and in test [20] was “inactive” each time. Also, the outcome in test [4] and in test [5] was inactive.

`C=C(C)C(=O)OC1CC(C)CC(C)(C)C1` (stereo not given): the Potency result in [1], in test [2], in test [3], in test [6], in test [7] and in test [8] was “inactive” in each case. The Potency result in test [9], in test [10], in test [11], in test [12], in [13] and in test [14] was “inactive” each time. In addition, the Potency result in test [15], in test [16], in test [17], in [18], in test [19] and in test [20] was “inactive” throughout. Also, the result in test [4] and in test [5] was inactive.

For the molecule `CCOC(=O)C(C)(C)C`, the Potency entry in test [1], in [2], in test [3], in test [6], in test [7] and in [8] was “inactive” each time. Moreover, the Potency result in test [9], in [10], in test [11], in test [12], in test [13] and in test [14] was “inactive” in each case. In addition, the Potency result in test [15], in test [16], in test [17], in test [18], in test [19] and in [20] was “inactive” each time. For the same molecule, the outcome in [4] and in test [5] was inactive.

In the case of `COC(=O)c1cccc(Cl)c1`, the Potency entry in [1], in test [2], in test [3], in [6], in test [7] and in [8] was “inactive” each time. The Potency entry in test [9], in test [10], in test [11], in [12], in [14] and in test [15] was “inactive” throughout. The Potency result in [16], in test [17], in test [18], in test [19] and in test [20] was “inactive” in each case. Also, the outcome in [4] and in test [5] was inactive. The Potency in test [13] was 21.6 µM (active).

As to `O=C1CCCC(=O)C1`, the Potency entry in [1], in [2], in [3], in [6], in [7] and in [8] was “inactive” each time. In addition, the Potency entry in [9], in [10], in test [11], in test [12], in test [13] and in test [14] was “inactive” throughout. Moreover, the Potency entry in test [15], in test [16], in test [17], in [18], in [19] and in test [20] was “inactive” each time. For the same molecule, the outcome in test [4] and in test [5] was inactive.
